An excerpt weighted towards active compounds, which were near 19% of everything screened.
AMA1 RON2 block: AMA1-RON2 (P. falciparum) interaction inhibition. AlphaScreen AMA1-biotinylated RON2 peptide binding. Potency, µM (titrated, usually from 58.2 µM), without a hit: at the highest dose activity change, negative = inhibition, actives largely listed as inhibitors. hit rate 0.2% among 360,000. AID 720542;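 note: potency is the fitted concentration of half-maximal effect; 0% = vehicle wells and -100% = peptide control; nearly all actives have a fitted effect of over 45% in size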
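AMA1 (3D7) with his tag at 25 nM final met compounds first, then biotinylated RON2 peptide at 25 nM; detection used donor plus acceptor beads, 10 µg/mL apiece, read by AlphaScreen after 30 min at room temperature.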
SARS PLP yeast: inhibitors of SARS-CoV papain-like protease in yeast. S. cerevisiae expressing SARS-CoV PLpro, growth rescue. Potency, µM (top dose mostly 32.9 µM), without a hit: at the top dose activity, positive = growth rescue, actives largely listed as activators. hit rate 0.19% among 330,000. AID 485353; calls by dose curve; note: potency is the fitted concentration of half-maximal effect; 0% is about no effect; nearly all actives have a fitted effect of over 55% in size
Pf growth 48h: inhibits P. falciparum growth in the first generation, 48 h | P. falciparum luciferase growth in erythrocytes, 48 h | Potency, µM (series often up to 28.7 µM), for the others: top-dose activity change, negative = inhibition, most hits filed as inhibitors | hit rate 5.9% among 310,000 | AID 504832; note: potency is the fitted concentration of half-maximal effect; % is set by controls: 0 for no effect and ±100 for the full control effect
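Luciferase-expressing parasites in RBCs, 2% Hct / 0.1% parasitemia final; RPMI 1640 + 0.5% Albumax; 37 C, 5% CO2, one generation; luminescence read-out, lower signal = inhibition.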
Shiga toxin inh: blocks Shiga toxin action in Vero cells. AID 2315. Vero cells, Shiga toxin protein synthesis inhibition reporter. inhibition, % at 38.7 µM. hit rate 9.2% among 290,000; in the data active = inhibition mostly above about 28%, no sharp cut-off; inactive = mostly below about 43%; note: 0% is about no effect
Pf growth 96h: P. falciparum growth inhibition at 96 hours; Potency, µM (top dose mostly 28.7 µM), without a hit: at the top dose activity change, negative = inhibition, usual class: inhibitors; P. falciparum luciferase reporter growth, 96 h; hit rate 6.9% among 320,000; note: potency is the fitted concentration of half-maximal effect; % is set by controls: 0 for no effect and ±100 for the full control effect
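Compounds incubated with erythrocytes infected by luciferase-expressing P. falciparum (2% hematocrit, 0.05% parasitemia final) for 96 hours, 37 C in 5% CO2. Growth inhibition scored as decreased luciferase luminescence.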
Cycloheximide cs: counter-screen for Shiga toxin inhibitors: cycloheximide protein synthesis inhibition; hit rate 12% among 300,000; max response, %; cell reporter, cycloheximide protein synthesis inhibition counterscreen; AID 2314; in the data active = max response mostly above about 13%, no sharp cut-off; inactive = mostly below about 14%; note: read at 38.3 µM for the half of the compounds with a filed dose; 0% is about no effect
Starred values were filed as active, the others as inactive; [ ] = remark or other dose. Unless noted, calls come from the whole dose curve; as a rule, active = well fitted curve in the direction sought with a large enough effect; inconclusive = small, poorly fitted or top-dose-only effect, or another doubt; inactive = no such curve, though single readings can be large; an effect the other way counts as inactive or inconclusive.

Screening Cc1cccc(C)c1NC(=O)C(CCc1ccccc1)n1c(=O)c(-c2ccccc2)nc2ccccc21 (centres undefined) returned AMA1 RON2 block 14.4%.
Screening CCCC(C)c1nnc(NC(=O)C2CCCO2)s1 (centres undefined) returned AMA1 RON2 block 6.2%, SARS PLP yeast -1.6%, Pf growth 48h 63.7%, Shiga toxin inh 35.2*, Pf growth 96h 35.0% and Cycloheximide cs 40.0*.
Screening CC(=O)NC(CC(C)C)C(=O)NC(Cc1ccccc1)C(N)=O (centres undefined) returned AMA1 RON2 block -4.2%, SARS PLP yeast 6.4%, Pf growth 48h -0.3%, Shiga toxin inh 8.8, Pf growth 96h inconclusive and Cycloheximide cs 8.8*.
Screening N#CCCN1CCN(C(=O)c2c(N)no[n+]2[O-])CC1 returned AMA1 RON2 block -2.2%, SARS PLP yeast -0.3%, Pf growth 48h 5.3%, Shiga toxin inh -2.6, Pf growth 96h inconclusive and Cycloheximide cs -0.9.
`CCCCC(=O)N1C/C=C\C(c2ccc(OC)cc2)N(Cc2ccc(F)cc2)C(=O)C1C` (centres undefined) gave Shiga toxin inh 33.3 and Cycloheximide cs 22.2.
CCOC(=O)C1CCN(C(=O)CSc2ccccc2Cl)CC1 was read as AMA1 RON2 block 20.8%, SARS PLP yeast 1.0%, Pf growth 48h 0.0%, Shiga toxin inh -5.0, Pf growth 96h 8.5% and Cycloheximide cs 6.4.
For O=C(Nc1cccc2ccccc12)C1CCCC1 the results were AMA1 RON2 block 0.8%, SARS PLP yeast -0.9%, Pf growth 48h 32.4%, Shiga toxin inh -6.3, Pf growth 96h 17.1% and Cycloheximide cs -1.0.
For COc1nc(-c2ccccc2)ccc1-c1noc(C)n1 the results were AMA1 RON2 block 26.1%, Pf growth 48h 75.8%, Shiga toxin inh 72.2* and Cycloheximide cs 62.2*.
Screening Cc1cc(OCC(O)CN)ccc1Cl (centres undefined) returned AMA1 RON2 block 12.7%, SARS PLP yeast -0.6%, Pf growth 48h 24.0%, Shiga toxin inh -13.0, Pf growth 96h 0.738µM* and Cycloheximide cs -2.3.
`O=C(O)CN(CC(=O)O)c1ccccc1OCCOc1ccccc1N(CC(=O)O)CC(=O)O` gave Shiga toxin inh 4.0 and Cycloheximide cs 10.2.
CC(C)CC(=O)NC(=S)Nc1ccc(NC(=O)c2ccco2)cc1 was read as AMA1 RON2 block -3.9%, SARS PLP yeast -7.0%, Pf growth 48h inconclusive, Shiga toxin inh 1.7, Pf growth 96h 6.57µM* and Cycloheximide cs 1.3.
Screening CCCCOC(=O)C1[C@H]2C(=O)N(Cc3cccs3)C[C@]23C=C[C@H]1O3 (some centres undefined) returned AMA1 RON2 block -1.8%, SARS PLP yeast 0.5%, Shiga toxin inh -12.9, Pf growth 96h 5.22µM* and Cycloheximide cs 2.0.
`CCOC(=O)N1CCC(NC(=O)c2cccn3c(=O)c4cc(Br)ccc4nc23)CC1` gave AMA1 RON2 block 14.5%, SARS PLP yeast -14.5%, Pf growth 48h 2.62µM*, Shiga toxin inh -12.5, Pf growth 96h 58.7% and Cycloheximide cs -2.3.
O=C(NC1CC1)c1ccc(CS(=O)c2ccc(Br)cc2)o1 (centres undefined) was read as AMA1 RON2 block -6.8%, SARS PLP yeast -3.5%, Pf growth 48h 16.0%, Shiga toxin inh -7.1, Pf growth 96h 10.4µM* and Cycloheximide cs 9.9.
Screening Nc1nc(CSc2ncn(-c3ccccc3)n2)cs1 returned AMA1 RON2 block 3.3%, SARS PLP yeast -1.7%, Pf growth 48h 235.4%, Shiga toxin inh 92.4*, Pf growth 96h 23.2% and Cycloheximide cs 38.3*.
Screening N#CC(C#N)=NNc1ccc(S(=O)(=O)N2CCCCC2)cc1 returned AMA1 RON2 block -17.9%, SARS PLP yeast -2.6%, Pf growth 48h -21.6%, Shiga toxin inh -2.8, Pf growth 96h inconclusive and Cycloheximide cs -1.7.
Screening COCCn1cnc2c(c1=O)c1nc3ccccc3nc1n2/N=C/c1ccc(OC)c(OC)c1 returned AMA1 RON2 block 16.0%, SARS PLP yeast 1.2%, Pf growth 48h 1.65µM*, Shiga toxin inh -2.3, Pf growth 96h 2.62µM* and Cycloheximide cs 0.4.

Assay outcomes as filed in PubChem.
